Source: PubChem BioAssay
Active and inactive are the calls of the source.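 How the source made its calls: active means thallium flux through the channel raised or lowered by more than 3 SD from vehicle-only wells, actives on both sides; inactive means the rest.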

Key:
Experiment in all cases: BK channel mutant inhibitors and activators – cell-based, U2OS BacMam, thallium flux, beta subunits, selectivity assay, profiling panel (AID 1259406);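 further: initial slope of Thallos dye fluorescence rise after thallium is added; log ratio against the mean of 0.3% DMSO vehicle wells on the same plate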
F380Y = settings: U2OS BacMam BK variants, at 30 µM
F380Y/beta1 = settings: U2OS BacMam BK variants, at 30 µM
F380Y/beta2Delta = settings: U2OS BacMam BK variants, at 30 µM
F380Y/beta4 = settings: U2OS BacMam BK variants, at 30 µM
[1] = molecular target: Calcium-activated potassium channel subunit alpha-1 (Homo sapiens) + Leucine-rich repeat-containing protein 26 (Homo sapiens) (UniProt Q12791+Q2I0M4); settings: U2OS BacMam BK variants, F380Y/Slo1WT/gamma1, at 30 µM
R275C = settings: U2OS BacMam BK variants, at 30 µM
R275C/beta1 = settings: U2OS BacMam BK variants, at 30 µM
R275C/beta2Delta = settings: U2OS BacMam BK variants, at 30 µM
R275C/beta4 = settings: U2OS BacMam BK variants, at 30 µM
R275C/Slo1WT/beta2 = settings: U2OS BacMam BK variants, at 30 µM

Measured: log fold change Tl+ flux

Chain of Calcium-activated potassium channel subunit alpha-1 (Homo sapiens) + Leucine-rich repeat-containing protein 26 (Homo sapiens) (Q2I0M4 whole entry, looked up, one chain of several): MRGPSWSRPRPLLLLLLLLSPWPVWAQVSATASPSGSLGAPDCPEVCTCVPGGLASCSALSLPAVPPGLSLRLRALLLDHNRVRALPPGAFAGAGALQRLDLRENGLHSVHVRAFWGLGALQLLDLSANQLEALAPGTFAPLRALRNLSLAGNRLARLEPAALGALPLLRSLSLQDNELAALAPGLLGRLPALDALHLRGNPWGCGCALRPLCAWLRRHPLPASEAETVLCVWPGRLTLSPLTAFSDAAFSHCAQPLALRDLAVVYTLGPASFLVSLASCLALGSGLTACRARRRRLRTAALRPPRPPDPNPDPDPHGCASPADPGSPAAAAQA

COC(=O)C1=C(C)NC(C)=C(C(=O)OC)C1c1ccccc1
inactive: F380Y -0.0145 | F380Y/beta1 0.00442 | F380Y/beta2Delta -0.0123 | F380Y/beta4 0.0301 | [1] 0.0229 | R275C 0.00578 | R275C/beta1 0.033 | R275C/beta2Delta -0.018 | R275C/beta4 0.0507 | R275C/Slo1WT/beta2 0.0172

CCCOc1ccccc1C=NNC(=S)Nc1ccc(C)c(C)c1
inactive: F380Y 0.0357 | F380Y/beta1 0.0157 | F380Y/beta2Delta 0.00918 | F380Y/beta4 0.0274 | [1] -0.0242 | R275C -0.0214 | R275C/beta1 0.0271 | R275C/beta2Delta -0.0014 | R275C/beta4 0.00171 | R275C/Slo1WT/beta2 0.0415

Cc1nn(Cc2nnn(CC(=O)NN=Cc3ccc(Cl)cc3)n2)c(C)c1Br
inactive: F380Y 0.0697 | F380Y/beta1 0.0216 | F380Y/beta2Delta 0.00259 | F380Y/beta4 -0.0438 | [1] 0.0569 | R275C 0.0224 | R275C/beta1 -0.0427 | R275C/beta2Delta -0.045 | R275C/beta4 0.011 | R275C/Slo1WT/beta2 0.0426

Cc1c(C)c(C)c(C(=O)c2ccccc2C(=O)NN)c(C)c1C
active: R275C/beta1 0.144 | R275C/beta4 0.0879
inactive: F380Y 0.0326 | F380Y/beta1 0.0715 | F380Y/beta2Delta 0.00841 | F380Y/beta4 0.0586 | [1] 0.0596 | R275C 0.02 | R275C/beta2Delta 0.0153 | R275C/Slo1WT/beta2 0.00811

Cc1oc(S(=O)(=O)N2CCOCC2)cc1C(=O)Nc1ccc(F)cc1
inactive: F380Y/beta1 -0.00781 | F380Y/beta2Delta -0.0147 | F380Y/beta4 -0.000333 | [1] 0.0253 | R275C 0.0114 | R275C/beta1 0.0125 | R275C/beta2Delta 0.00085 | R275C/beta4 0.00598 | R275C/Slo1WT/beta2 -0.0174
active: F380Y 0.119

O=C(NCC1CC1)c1ccccc1NS(=O)(=O)c1cccc2nonc12
inactive: F380Y 0.0757 | F380Y/beta1 0.0238 | F380Y/beta2Delta 0.0491 | F380Y/beta4 0.0071 | [1] -0.00954 | R275C 1.3e-05 | R275C/beta1 0.0417 | R275C/beta2Delta 0.0268 | R275C/beta4 0.0533 | R275C/Slo1WT/beta2 0.0216

Cc1cc(-c2nn(C)c(=O)c3ccccc23)cc(C)c1O
inactive: F380Y 0.00104 | F380Y/beta1 0.0146 | F380Y/beta2Delta 0.00813 | F380Y/beta4 -0.0513 | [1] -0.0365 | R275C 0.0132 | R275C/beta1 0.0233 | R275C/beta2Delta -0.0115 | R275C/beta4 0.0138 | R275C/Slo1WT/beta2 -0.0205

Cc1nc(-c2ccccc2)sc1C(=O)NC(=O)c1ccccc1O
active: [1] 0.146
inactive: F380Y 0.0264 | F380Y/beta1 0.0766 | F380Y/beta2Delta 0.0338 | F380Y/beta4 0.00645 | R275C 0.0501 | R275C/beta1 0.0519 | R275C/beta2Delta 0.07 | R275C/beta4 0.078 | R275C/Slo1WT/beta2 0.011

O=C1c2cc(S(=O)(=O)O)ccc2CCC1S(=O)(=O)O (stereo not given)
active: F380Y/beta1 0.132 | F380Y/beta2Delta 0.167 | R275C/beta2Delta 0.151
inactive: F380Y 0.0577 | F380Y/beta4 0.0447 | [1] -0.0209 | R275C 0.0448 | R275C/beta1 0.0433 | R275C/beta4 0.0299 | R275C/Slo1WT/beta2 -0.0389

N#Cc1cc(-c2ccccc2)oc1NC(=O)c1cccs1
inactive: F380Y -0.0586 | F380Y/beta1 0.0261 | F380Y/beta2Delta 0.0131 | F380Y/beta4 0.0109 | [1] 0.0363 | R275C 0.00241 | R275C/beta1 -0.0262 | R275C/beta2Delta 0.0138 | R275C/beta4 -0.00555 | R275C/Slo1WT/beta2 0.0278

CCC(=NOc1ccc(C(F)(F)F)cn1)c1ccc(-c2ccccc2F)cc1
active: F380Y 0.147
inactive: F380Y/beta1 -0.0225 | F380Y/beta2Delta 0.0209 | F380Y/beta4 -0.0257 | [1] -0.0559 | R275C -0.0194 | R275C/beta1 0.00871 | R275C/beta2Delta 0.0154 | R275C/beta4 0.0265 | R275C/Slo1WT/beta2 -0.0112

Cc1ccc(C(=O)c2c(-c3ccccc3)cc(-c3ccccc3)c3c2C(=O)CCC3)cc1
inactive: F380Y 0.0109 | F380Y/beta1 -0.036 | F380Y/beta2Delta 0.0354 | F380Y/beta4 -0.0286 | [1] -0.0641 | R275C 0.0312 | R275C/beta1 -0.0154 | R275C/beta2Delta 0.00863 | R275C/beta4 -0.00364 | R275C/Slo1WT/beta2 -0.0497

Oc1c(Cl)cc(Cl)cc1C=Nc1nccs1
inactive: [1] 0.0431 | R275C -0.0362 | R275C/beta4 0.0731 | R275C/Slo1WT/beta2 0.0241
active: F380Y 0.115 | F380Y/beta1 0.153 | F380Y/beta2Delta 0.108 | F380Y/beta4 0.105 | R275C/beta1 0.112 | R275C/beta2Delta 0.0936

CCOC(=O)Cn1c(=O)ccc2c(C)cc(C)nc21
inactive: F380Y 0.0287 | F380Y/beta1 -0.0128 | F380Y/beta2Delta 0.0236 | F380Y/beta4 -0.0078 | [1] 0.0102 | R275C -0.00247 | R275C/beta1 -0.0331 | R275C/beta2Delta 0.00136 | R275C/beta4 0.00241 | R275C/Slo1WT/beta2 -0.00135

CC(=O)OCC(=O)C1(O)C(C)CC2C3CCC4CC(=O)C=CC4(C)C3C(O)CC21C (stereo not given)
inactive: F380Y 0.0723 | F380Y/beta1 -0.0034 | F380Y/beta2Delta -0.017 | F380Y/beta4 0.0362 | [1] -0.00155 | R275C 0.00844 | R275C/beta1 0.0348 | R275C/beta2Delta 0.0375 | R275C/beta4 0.0527 | R275C/Slo1WT/beta2 0.00132

Cn1c(Sc2cnc(=S)[nH]c2-c2ccc(Cl)cc2)nnc1C(F)(F)F
inactive: F380Y 0.000803 | F380Y/beta1 0.0224 | F380Y/beta2Delta 0.000625 | F380Y/beta4 -0.0336 | [1] 0.0434 | R275C -0.0138 | R275C/beta1 -0.00364 | R275C/beta2Delta -0.0183 | R275C/beta4 0.0272 | R275C/Slo1WT/beta2 0.0806

CN(C1CCCCC1)S(=O)(=O)c1cccs1
inactive: F380Y -0.0928 | F380Y/beta1 -0.00759 | F380Y/beta2Delta -0.0383 | F380Y/beta4 0.000313 | [1] -0.00414 | R275C -0.0438 | R275C/beta1 -0.00595 | R275C/beta2Delta -0.0535 | R275C/beta4 -0.025 | R275C/Slo1WT/beta2 0.0321

Cc1onc(-c2c(Cl)cccc2Cl)c1C1=NCCO1
inactive: F380Y -0.0274 | F380Y/beta1 -0.0222 | F380Y/beta2Delta -0.0541 | F380Y/beta4 -0.0118 | [1] -0.0114 | R275C -0.0117 | R275C/beta1 -0.0507 | R275C/beta2Delta -0.0377 | R275C/beta4 0.0277 | R275C/Slo1WT/beta2 -0.00731

O=S1(=O)CC(N2CCOCC2)c2ccccc21 (stereo not given)
inactive: F380Y -0.0264 | F380Y/beta1 -0.00462 | F380Y/beta2Delta 0.0333 | F380Y/beta4 0.00745 | [1] 0.00701 | R275C -0.00299 | R275C/beta1 0.0226 | R275C/beta2Delta 0.00722 | R275C/beta4 0.00198 | R275C/Slo1WT/beta2 -0.0351

FC(F)(F)COc1ccc(-c2nnc(SCc3ccccc3C(F)(F)F)o2)cn1
inactive: F380Y 0.00456 | F380Y/beta1 -0.0223 | F380Y/beta2Delta -0.0257 | F380Y/beta4 -0.0497 | [1] -0.0179 | R275C -0.0108 | R275C/beta1 0.0313 | R275C/beta2Delta -0.0204 | R275C/beta4 0.0273 | R275C/Slo1WT/beta2 0.0157

CC(=O)C1=C(C)Nc2ccccc2S1
inactive: F380Y 0.0144 | F380Y/beta1 -0.00709 | F380Y/beta2Delta -0.0326 | F380Y/beta4 -0.00774 | [1] -0.000563 | R275C 0.0464 | R275C/beta1 -0.0243 | R275C/beta2Delta -0.0168 | R275C/beta4 -0.00794 | R275C/Slo1WT/beta2 0.0465

CSC(=S)NNC(=O)c1ccc(C(F)(F)F)cc1
active: F380Y/beta1 0.233 | F380Y/beta4 0.29 | R275C 0.134 | R275C/beta1 0.158 | R275C/beta4 0.305 | R275C/Slo1WT/beta2 0.232
inactive: F380Y 0.0858 | F380Y/beta2Delta 0.0998 | [1] 0.1 | R275C/beta2Delta 0.0788

Cc1cc(S(=O)(=O)c2ccc(Cl)cc2)sc1C(=O)NCC(O)c1ccccc1 (stereo not given)
inactive: F380Y 0.0511 | F380Y/beta1 0.0134 | F380Y/beta2Delta 0.000794 | F380Y/beta4 0.0168 | [1] -0.0326 | R275C -0.0286 | R275C/beta1 0.095 | R275C/beta2Delta 0.0132 | R275C/beta4 0.0561 | R275C/Slo1WT/beta2 -0.00987

CCSc1n[nH]c(=S)s1
inactive: F380Y -0.0724 | F380Y/beta1 0.0129 | F380Y/beta2Delta 0.00494 | F380Y/beta4 0.00824 | [1] -0.0169 | R275C 0.0305 | R275C/beta1 -0.0034 | R275C/beta2Delta 0.0134 | R275C/beta4 0.0178 | R275C/Slo1WT/beta2 0.00702

COC(=O)c1cc(C)nc(Sc2n[nH]c(-c3cc(Cl)cc(Cl)c3)n2)n1
inactive: F380Y -0.0391 | F380Y/beta2Delta 0.0312 | F380Y/beta4 0.046 | [1] 0.044 | R275C 0.00719 | R275C/beta1 0.0447 | R275C/beta2Delta 0.0581 | R275C/beta4 0.0071 | R275C/Slo1WT/beta2 0.059
active: F380Y/beta1 0.0897

NC(CS(=O)(=O)Cc1ccco1)=NO
inactive: F380Y 0.0416 | F380Y/beta1 0.0173 | F380Y/beta2Delta 0.00572 | F380Y/beta4 0.019 | [1] -0.0714 | R275C -0.017 | R275C/beta1 -0.00211 | R275C/beta2Delta -0.0186 | R275C/beta4 -0.0304 | R275C/Slo1WT/beta2 -0.0219
